# This is a sample that favours compounds with a hit; in the whole collection about 6.4% have one here.
# Gal4-VP16 FLuc: Gal4-VP16 reporter inhibition counter-screen; 3.5% of 310,000 active; Potency, µM (top dose mostly 53.6 µM), inactives show at the top dose activity, negative = inhibition, usual class: inhibitors; Drosophila S2 Gal4-VP16 UAS-luciferase, luminescence, 20 h;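 note: Gal4-VP16 expression switched on by copper sulfate through the metallothionein promoter; nearly all actives have a fitted effect of over 50% in size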
# RORg inh: ROR gamma (mouse) transcription inhibition; Drosophila S2 Gal4-RORgamma UAS-luciferase reporter, 20 h; AID 2551; Potency, µM (top dose mostly 53.6 µM), for the others: top-dose activity change, negative = inhibition, actives largely listed as inhibitors; P51450; 5.4% of 310,000 active; note: nearly all actives have a fitted effect of over 60% in size
# Target sequence (P51450 whole entry, looked up, the tested form may be a part): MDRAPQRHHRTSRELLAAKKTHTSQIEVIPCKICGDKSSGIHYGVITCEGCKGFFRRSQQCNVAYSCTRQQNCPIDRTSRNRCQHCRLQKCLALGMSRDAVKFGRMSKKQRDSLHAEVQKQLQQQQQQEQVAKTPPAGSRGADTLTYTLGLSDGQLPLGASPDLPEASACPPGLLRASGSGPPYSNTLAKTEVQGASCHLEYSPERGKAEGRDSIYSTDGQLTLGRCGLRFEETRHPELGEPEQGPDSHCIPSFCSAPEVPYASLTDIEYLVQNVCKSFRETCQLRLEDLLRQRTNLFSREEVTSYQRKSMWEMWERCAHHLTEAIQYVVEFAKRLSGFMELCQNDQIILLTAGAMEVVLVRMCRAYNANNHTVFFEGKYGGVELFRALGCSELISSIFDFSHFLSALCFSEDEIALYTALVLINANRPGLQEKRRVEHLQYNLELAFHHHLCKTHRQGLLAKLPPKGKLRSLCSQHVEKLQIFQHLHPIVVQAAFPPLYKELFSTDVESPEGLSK
#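 ROR gamma transcriptional activity was tracked as Gal4-UAS luciferase output in stably transfected Drosophila Schneider cells, with compound added 1 hr before 700 uM copper sulfate induction and a 20 hr ambient-temperature incubation.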
# Luc counter: counter-screen: inhibitors of Kinase-Glo firefly luciferase; Q27757; Kinase-Glo luciferase, ATP luminescence, 8 min; Potency, µM (doses to about 38.3 µM), for inactives: at the top dose activity change, negative = inhibition, actives largely listed as inhibitors; 0.28% of 200,000 active; note: nearly all actives have a fitted effect of over 60% in size
#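 Recombinant Kinase-Glo luciferase, 10 uM ATP (linear range), luciferin; imidazole pH 7.2 / KCl / MgCl2 / Tween / BSA buffer; 8 min RT; luminescence.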
# * marks the source's active call; other numbers are inactive results; u = inconclusive; x = no result given; [ ] = another dose, or the depositor's remark. Calls come from the whole dose curve; as a rule, active = well fitted curve in the direction sought with a large enough effect; inconclusive = small, poorly fitted or top-dose-only effect, or another doubt; inactive = no such curve, though single readings can be large; an effect the other way counts as inactive or inconclusive. % is set by controls: 0 for no effect and ±100 for the full control effect; potency is the fitted concentration of half-maximal effect.
SMILES,Gal4-VP16 FLuc,RORg inh,Luc counter
S=C(NCc1ccccc1)NCc1cccc(Cl)c1,u,10µM*,x
COc1ccc(CNC(=S)NCc2ccc(F)cc2)cc1OC,u,-42%,x
CCCCN(CC)S(=O)(=O)c1ccc(C(=O)Nc2nnc(COC)o2)cc1,3.2µM*,1.3µM*,10%
COc1ccc2oc(=O)c(-c3nc4ccccc4o3)cc2c1,2%,4%,-4%
O=C(CSc1nc2ccccc2c2ccccc12)c1ccccc1,x,x,-2%[7.66 µM]
COC(=O)[C@@]1(Cc2ccc(F)cc2)[C@H]2c3cc(C(=O)N4CCCC4)n(CC4CC4)c3C[C@H]2CN1C(=O)c1ccccc1,-7%,43%,-3%
CCOC(=O)C1(CCOc2ccccc2)CCN(Cc2cc(OC)c3c(c2)OCO3)CC1,-5%,44%,x
C#CCCCC(=O)Nc1ccccc1,2%,-10%,-2%
CCOC(=O)c1ccc(NC(=O)c2nc[nH]c2C(=O)N[C@@H](CC(C)C)C(=O)OCc2ccccc2)cc1,u,1.1µM*,x
O=C(O)CC(NC(=O)Cc1ccc([N+](=O)[O-])cc1)c1ccc2c(c1)OCO2 (stereo not drawn),0%,5%,x
CC(C)NC(=O)NNC(=O)Cn1nnc(-c2cccc(Cl)c2Cl)n1,-30%,32µM*,x
O=C(Cc1cccs1)NNC(=S)NCc1ccc(Cl)cc1,-15%,4µM*,1%
CCn1c(C)nc2cc(S(=O)(=O)N3CCCC3)ccc21,-17%,u,-4%
COCC(=O)N1CCC[C@@]2(CCN(Cc3cc(C(F)(F)F)cc(C(F)(F)F)c3)C2)C1,7%,-24%,-2%
O=C(CCSc1nc2ccccc2o1)Nc1ccccc1,-3%,1%,x
CC(C)(c1cc(Br)c(OCC(Br)CBr)c(Br)c1)c1cc(Br)c(OCC(Br)CBr)c(Br)c1 (stereo not drawn),-9%,-20%,x
CNC(=O)c1nc[nH]c1C(=O)NC,5%,-26%,0%
Cc1ccc(NC(=O)C2CCCN(C(=O)c3ccc(Cl)cc3)C2)cc1S(=O)(=O)N1CCOCC1 (stereo not drawn),0%,26%,2%
COc1ccc(C(CCN)Cc2ccccc2)cc1 (stereo not drawn),21%[10 µM],-5%,-3%
CCc1ccccc1NC(=S)N=Nc1c(O)n(C)c2ccc(S(=O)(=O)N3CCOCC3)cc12,4.5µM*,1.1µM*,5%
C=CCN(CC=C)C(=S)NC(=O)c1ccc(OC)cc1,2.2µM*,0.89µM*,-4%
Clc1cc2c(nn1)Nc1ccccc1S2,1%,-7%,x
CS(=O)(=O)N1CCC2(CC1)CN(c1ccccc1)C2,-11%,25%,-4%
O=C(Nc1nc2c(cc3c4c(cccc42)CC3)s1)c1ccccc1Cl,-26%,5µM*,0%
CC1CCCCN1CCNC(=O)c1ccc2c(=O)n(Cc3ccc(Cl)cc3)c(=S)[nH]c2c1 (stereo not drawn),u,11µM*,x
SMILES,Gal4-VP16 FLuc,RORg inh,Luc counter
CCn1c(C)cc(=S)c2ccccc21,-10%,-12%,-22%
CC(=O)Nc1ccc(SCC(=O)c2cc(C)n(Cc3cccs3)c2C)cc1,u,-1%,3%
COc1ccc(C(=O)Cn2cnc3ccccc3c2=O)c(OC)c1,8.9µM*,4.5µM*,x
S=c1nc(-c2ccc(Cl)cc2)[nH][nH]1,-23%,8.9µM*,x
COC(=O)C/C=C\[C@@H](C)[C@@H](/C=N\O[C@@H](C)c1cn([C@H]2COC[C@H]2O)nn1)NS(=O)(=O)c1ccc(C)cc1,-8%[10 µM],-5%[10 µM],x
FC(F)(F)c1ccc2c(c1)N1CCCC1CN2 (stereo not drawn),-8%,7%,-16%
COc1ccc(NC(=S)N(CCc2c(C)[nH]c3ccc(C)cc23)Cc2cccs2)cc1,-10%,u,4%
CCNC(=S)NNC(=O)c1cc(-c2cccnc2)nc2ccccc12,u,16µM*,u
COc1ccccc1/C=C/C(=O)NC(=S)Nc1ccc(S(=O)(=O)N(C)c2ccccc2)cc1,5%,13µM*,-4%
CC(C)N(CCO)C(=O)CCc1nnc(Cc2cccc(C(F)(F)F)c2)o1,28%,37%,-1%
CCOC(=O)c1sc(Nc2nc3c(OC)cccc3s2)nc1C,u,u,-8%
Nc1ncncc1-c1ccc([N+](=O)[O-])cc1,1%,2%,-4%
CCOc1ccccc1OCCCC(=O)Nc1nc2ccccc2[nH]1,-11%,u,3%
CCNC(=O)C1CC(=O)N(CCCc2ccccc2)C(=Nc2ccccc2)S1 (stereo not drawn),0%,-1%,x
Cc1ccccc1/C=N/NC(=O)Cn1cnc([N+](=O)[O-])n1,-2%,-28%,13%
CCCC1CC(C(=O)N[C@H](C(C)O)C2OC(SC)[C@@H](O)C(O)C2O)N(C)C1 (stereo partly drawn),13%,7%,-5%
O=C(N/N=C\c1ccc(CNS(=O)(=O)c2ccc(Cl)cc2)o1)C(=O)Nc1ccc(Oc2ccccc2)cc1,13µM*,13µM*,0%
CN(c1ccccc1)c1ccc(/C=N/N2CCOCC2)cc1,-4%,30%,-1%
CC(C)(C)C(=O)NC(=S)Nc1cc(C(F)(F)F)ccc1N1CCOCC1,u,13µM*,-1%
COC(=O)CC1C(=O)NCCN1C(=O)CSc1nc2ccccc2s1 (stereo not drawn),8%,0%,4%
CCOc1ccccc1Nc1nc(-c2sc(NC(=O)c3ccccc3)nc2C)cs1,5%,u,-2%
Cc1onc(-c2ccccc2Cl)c1C(=O)N(C)Cc1ccccc1,-10%,-7%,x
O=S(=O)(NCc1ccccn1)c1cc(C(F)(F)F)ccc1Cl,u,7.1µM*,-1%
CCNC(=O)NC(=O)COC(=O)CCCc1nc2ccccc2s1,0%,-12%,-2%
O=C(CCCn1c(=S)[nH]c2cc3c(cc2c1=O)OCO3)N1CCN(c2ccc(Cl)cc2)CC1,5.6µM*,6.3µM*,-2%
SMILES,Gal4-VP16 FLuc,RORg inh,Luc counter
CC(/C=N/NC(=O)c1ccccc1F)=C\c1ccccc1,-11%,-29%,x
O=C(CSc1nc2ccccc2c(=O)[nH]1)Nc1ccc(N2CCOCC2)c(Cl)c1,-5%,33%,x
CCOC(=O)c1ccc(NC(=S)N2CCSC2c2c(F)cc(F)cc2F)cc1 (stereo not drawn),u,13µM*,2%
O=C(Cc1ccc(Cl)c(Cl)c1)Nc1ccc(S(=O)(=O)Nc2ncccn2)cc1,5%,2%,x
COC(=O)c1nnc(SC)nc1C(=O)OC,-3%,-18%,-4%
Fc1ccc(/C=N/Nc2nc3ccccc3[nH]2)cc1F,u,7.9µM*,1%
CCOC(=O)C(=O)N1CCN(c2cc3c(cc2[N+](=O)[O-])n(C)c(=O)n3C)CC1,0%,-6%,0%
CN1CCN(c2ncc3nc(-c4cc(F)cc(F)c4)c(=O)n(Cc4cccs4)c3n2)CC1,-1%,0%,x
COc1cc(C(=O)Nc2nc3ccccc3[nH]2)ccc1OC(F)F,7.9µM*,5µM*,x
COc1ccccc1/C=N/NC(=O)c1ccc(N(C)S(=O)(=O)c2ccccc2)cc1,13%,-38%,x
O=C(Nc1nnc(-c2ccccc2)o1)c1cccc(N2C(=O)CCC2=O)c1,4.5µM*,2.5µM*,-2%
CCC/C=C(\CCC)C(NC(=O)c1ccccc1)c1ccc(C(=O)OC)cc1 (stereo not drawn),18%,10%,-2%
Cc1ccc(NCCC(=O)c2cccc([N+](=O)[O-])c2)cc1,-85%,u,2%
O=C(Nc1ccccc1)c1cccc(N2C(=O)CCC2=O)c1,7%,-13%,5%

# Screens as filed in PubChem BioAssay.
